Compound activity deposited in PubChem by several laboratories.
Compounds with a hit are over-represented: about 3.9% of the library has one in this group of screens.
GDH-TPI counter-1 = GDH-TPI coupled enzyme inhibition counter-screen. GDH-TPI coupled enzyme counterscreen, NADH absorbance. inhibition, % at 4.8 µM. 1.2% of 360,000 active. AID 588335; in the data active = inhibition above about 30%;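 note: 0% = DMSO wells and 100% = wells lacking the enzyme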
CCHF vOTU inh = blocks the CCHF virus ovarian tumor domain protease; CCHFV vOTU protease, Pep-AMC fluorescence; inhibition, % at 11.5 µM; 0.55% of 370,000 active; AID 651958; in the data active = inhibition above about 30%; note: 0% = vehicle wells with enzyme and 100% = no enzyme wells
Vc quorum ag = inducers of Vibrio cholerae quorum light production without autoinducers; V. cholerae BH1578 lux reporter, luminescence, 6 h; activation, % at 18.7 µM; 0.16% of 350,000 active; in the data active = activation mostly above about 9.7%, no sharp cut-off
Mtb FBA inh = inhibitors of M. tuberculosis fructose-bisphosphate aldolase; inhibition, % at 1 µM; purified M. tuberculosis FBA, fluorescence read-out; AID 588726; 2.3% of 360,000 active;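 note: 0% = vehicle and 100% = reference inhibitor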
Target sequence (P9WQA3 whole entry, looked up): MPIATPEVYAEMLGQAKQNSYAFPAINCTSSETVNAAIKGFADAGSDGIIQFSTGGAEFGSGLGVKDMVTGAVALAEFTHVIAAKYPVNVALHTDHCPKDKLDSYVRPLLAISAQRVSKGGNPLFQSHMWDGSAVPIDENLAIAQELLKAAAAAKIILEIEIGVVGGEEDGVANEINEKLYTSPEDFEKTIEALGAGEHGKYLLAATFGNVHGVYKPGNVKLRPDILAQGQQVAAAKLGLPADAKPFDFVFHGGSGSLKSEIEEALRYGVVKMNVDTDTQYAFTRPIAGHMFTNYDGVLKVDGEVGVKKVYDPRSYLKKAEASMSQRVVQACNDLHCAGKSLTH
Mtb FBA confirm = Mtb FBA inhibition, confirmed | shares compounds with Mtb FBA inh | purified M. tuberculosis FBA, fluorescence read-out | inhibition, % at 1 µM | 78% of 5,600 active;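 note: 0% = vehicle wells and 100% = reference inhibitor wells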
GDH-TPI counter-2 = inhibits GDH-TPI coupling enzymes, flagging Mtb FBA hits. shares compounds with Mtb FBA inh. GDH-TPI coupled enzyme counterscreen, fluorescence. inhibition, % at 1 µM. 81% of 5,600 active. AID 652141; in the data active = inhibition above about 10%
GDH-TPI dose = GDH-TPI dose response counter-screen for Mtb FBA. 79% of 170 active. AID 652145. IC50, µM. shares compounds with Mtb FBA inh. GDH-TPI coupled enzyme assay, fluorescence, artifact counterscreen; call rule not given here
Numbers without * were called inactive; i = inactive; / = not tested or not shown; + = active, no number. Cut-off read from the data, not from the text of the source, unless noted: active = inhibition above about 27%; inactive = the rest.

SMILES | GDH-TPI counter-1 | CCHF vOTU inh | Vc quorum ag | Mtb FBA inh | Mtb FBA confirm | GDH-TPI counter-2 | others
CSc1ncccc1C(=O)OCC(=O)N1CCc2ccccc21 | 6 | 1 | i | -4 | / | /
C[C@H](CO)N1C[C@H](C)[C@@H](CN(C)S(=O)(=O)c2ccccc2F)Oc2ncc(Br)cc2C1=O | 19 | 14 | -2 | 4 | / | /
CC1(C(=O)N(CC(=O)NC2CCCC2)Cc2ccc(Cl)cc2)CC(=O)N=C2C=CC=CN21 (stereo not drawn) | 10 | -70 | -1 | 89* | + | +
COc1ccc(NC(=O)/C=C/c2cc(OC)c(OC)c(OC)c2)cn1 | 4 | -11 | -1 | 4 | / | /
CCCc1ccc(S(=O)(=O)NCc2nnc(SC)n2C)cc1 | -7 | 16 | 0 | 0 | / | /
CCOc1cc(/C=N/NC(=O)c2cc(-c3cccnc3)nc3ccccc23)ccc1O | 51* | 5 | 0 | 108* | 6 | -1
COc1ccc2oc(=O)c(C(=O)NCc3ccc(F)cc3)cc2c1 | 7 | -17 | i | 54* | 90* | 70*
CCOC(=O)c1cnc2c(-c3ccc(F)cc3)cnn2c1C(F)(F)F | 13 | / | i | 74* | 17 | 7
CCOc1ccc(NC(C)=O)cc1[N+](=O)[O-] | -2 | -5 | 0 | -3 | / | /
COC(=O)C1=C(C)NC2=C(C(=O)CCC2)C1c1cccc(C)n1 (stereo not drawn) | 4 | -53 | i | 28* | 147* | 121*
Cc1ccc2c(c1)c1c(c(=O)n(-c3ccccc3)c(=O)n1CC(=O)NCC1CCCO1)n2C (stereo not drawn) | -3 | -8 | -1 | 56* | 76* | 52*
COc1cc(C(=O)NCc2nnc(SCC(=O)NC3CCCC3)o2)cc(OC)c1OC | 9 | 6 | 0 | 1 | / | /
CCOC(=O)COc1nc(-c2ccc(C)cc2)cc(-c2ccco2)c1C#N | -12 | -5 | i | 1 | / | /
Clc1cccc(N/N=C/c2ccc(N3CCOCC3)cc2)c1 | 9 | 13 | -5 | 2 | / | /
CCCC(=O)Nc1nnc(-c2ccc3c(c2)OCO3)s1 | 6 | -19 | 0 | 38* | 115* | 103*
COC(=O)C1=C(C)NC(=O)NC1c1ccc(N2CCC(c3ccccc3)=N2)cc1 (stereo not drawn) | 11 | -34 | 0 | 78* | 109* | 78*
Cc1cc(C)n2nc(NCc3ccccc3)nc2n1 | 7 | -14 | -2 | 55* | 4 | -5
COc1ccc2oc(C(=O)OC(C)C(=O)NC3(C#N)CCCCC3)c(C)c2c1 (stereo not drawn) | -7 | -12 | i | 28* | 39* | 29*
Cc1cc(C)cc(Oc2coc3c(CN(C)C)c(O)ccc3c2=O)c1 | 22 | -186 | -1 | 92* | 77* | 68*
COC(=O)COc1cc(Br)c(/C=C2/SC(=O)N(CC(=O)N3CCCC3)C2=O)cc1OC | 29 | -5 | i | 0 | / | /
O=C(COC(=O)CNS(=O)(=O)c1ccc(F)c(F)c1F)NCCc1ccccc1 | 5 | -4 | -1 | -2 | / | /
CCn1c(-c2cccs2)nc2ccccc21 | 2 | -11 | -1 | 58* | 123* | 108*
Cc1noc(C)c1S(=O)(=O)N(C)C[C@H]1Oc2ccc(NC(=O)NC3CCCCC3)cc2C(=O)N([C@H](C)CO)C[C@@H]1C | 14 | -3 | 1 | 0 | / | /
O=c1nc2cccc3c2=c(/c1=C(\O)c1ccccc1)c1ccccc1c3=O | 17 | -13 | 1 | 29* | -4 | -6
O=C(/C=C/c1cn(-c2ccccc2)nc1-c1cccs1)NCCN1CCOCC1 | 26 | -16 | i | 46* | 143* | 87*
SMILES | GDH-TPI counter-1 | CCHF vOTU inh | Vc quorum ag | Mtb FBA inh | Mtb FBA confirm | GDH-TPI counter-2 | others
O=C1c2cccc3cccc(c23)C(=O)N1CCO | 33* | -15 | 0 | 51* | 158* | 162*
CCn1nc(C)c([N+](=O)[O-])c1C(=O)NNC(=O)c1ccc(Cl)cc1 | 6 | -10 | 1 | 1 | / | /
CCOC(=O)N1CCN(CC(O)COC2CC(C)CCC2C(C)C)CC1 (stereo not drawn) | 2 | 15 | i | 34* | 13 | -7 | GDH-TPI dose=>10
COc1cc2c(c(OC)c1OC)C1(CCCCC1)CC2NCC=C(C)C (stereo not drawn) | / | 1 | / | / | / | /
CC1(C(=O)NS(=O)(=O)c2ccccc2Cl)CCN1C(=O)CCC1CCCC1 (stereo not drawn) | -1 | 15 | -1 | -3 | / | /
COc1cccc(/C=N/NC(=O)Cn2cnc3c2c(=O)n(C)c(=O)n3C)c1OC | -3 | -18 | i | 30* | 2 | -2
Cc1cccc(-c2cc3nc4c(c(N5CCOCC5)n3n2)CCCC4)c1 | 6 | -6 | i | 4 | / | /
CCOC(=O)C1=C(COc2ccc(F)cc2Cl)NC(=O)NC1c1cc(C)ccc1C (stereo not drawn) | 5 | 7 | i | 1 | / | /
COc1cc(CCC(=O)Nc2cccc(C(F)(F)F)c2)cc(OC)c1OC | 11 | -4 | 0 | -1 | / | /
CCOc1ccc2c(=O)c(Oc3ccccc3)c(C)oc2c1 | 10 | 11 | -1 | 3 | / | /
O=C(Nc1cccc(-c2cn3ccccc3n2)c1)C1CC1 | 14 | -18 | 0 | 36* | 112* | 88*
Nc1cc2nc[nH]c2cc1N | 11 | -16 | i | 32* | 55* | 51*
CC1(C)CC(=O)C(C=Nc2ccccc2)=C(O)C1 | 27 | 12 | 0 | -1 | / | /
Cc1cc(C)n(C)c(=O)c1C#N | 7 | -19 | i | 4 | / | /
C=CCNc1ncnc2c1[nH]c1ccc(C)cc12 | 13 | -33 | -2 | 42* | 66* | 52*
CC(=O)Nc1nc(-c2ccc(Cl)cc2)ns1 | 4 | -2 | -1 | 1 | / | /
COc1c(Cl)cccc1-c1cn2ccc(C)cc2n1 | 1 | -19 | -1 | 38* | 36* | 39*
c1csc(-c2nc3ccccn3c2NC2CCCCC2)c1 | 8 | -49 | -1 | 43* | 1 | -4
CCOC(=O)c1ccc(NC(=S)N2CCC(C(N)=O)(N3CCCCC3)CC2)cc1 | -5 | 1 | -1 | 1 | / | /
CCCCC1(C)OC(=O)C(=Cc2c[nH]c3ccccc23)C(=O)O1 (stereo not drawn) | 5 | 7 | i | -1 | / | /
